Experimental data as given in PubChem BioAssay (NCATS).
Inconclusive results are not listed. The source made the active and inactive calls. Unless noted, the call rests on the fitted dose curve; in most records, active means well fitted curve in the direction sought with a large enough effect; inconclusive means small, poorly fitted or top-dose-only effect, or another doubt; inactive means no such curve, though single readings can be large; an effect the other way counts as inactive or inconclusive.

Experiments:
[1] = qHTS Assay for Lipid Storage Modulators (AID 1519; calls by dose curve; on activity change, negative = inhibition: on the % scale 0 is the no-effect control and ±100 the full control effect); conditions: Drosophila S3 cells, BODIPY lipid droplet/cell ratio, laser cytometry, cells loaded with oleic acid; for activity change, negative = inhibition: at 57.5 µM (top of the series)
How it was run: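 Cells seeded at 5,000 per well were treated with compounds over a concentration series and loaded with oleic acid (400 uM, as added). Lipid droplet fluorescence (488 nm excitation, 500-530 nm channel) was read by laser-scanning cytometry and normalized to 20 uM Triacsin C.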

[2] = tested on: Zika virus NS2B-NS3 protease; assay: Primary screen GU AMC qHTS for Zika virus inhibitors (AID 1347154);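 further: 0% = no-inhibitor control and -100% = no-enzyme control; nearly all actives have a fitted effect of over 70% in size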
How it was run: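 Fluorogenic AMC-substrate cleavage by noncovalent NS2B-NS3 protease complex (25 nM, pH 8.0 Tris buffer with Tween 20) followed for 15 minutes at room temperature (~20% conversion). Percent inhibition from ex340/em450 signal change, fitted by 4-parameter Hill equation.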

[3] = Primary qHTS for small molecule stabilizers of the endoplasmic reticulum resident proteome: Secreted ER Calcium Modulated Protein (SERCaMP) assay (AID 1508630); further: on the % scale 0 is the no-effect control and ±100 the full control effect
How it was run: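 The SH-SY5Y reporter protocol was run at 3 concentrations up to 38.3 uM (primary) or 11 concentrations (follow-up): 16 h compound, 100 nM thapsigargin for 4 h, then extracellular luciferase luminescence.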

[4] = molecular target: Glucocorticoid receptor (Homo sapiens) (UniProt P04150); assay: GR-GFP Redistribution (AID 450;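 active means compounds whose dose series gives a full or clear partial fitted curve of increased nuclear translocation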; further: potency means the concentration at half of the fitted maximal effect); conditions: U2OS GR-GFP nuclear translocation, laser cytometry, 2 h
Chain of Glucocorticoid receptor (Homo sapiens) (P04150 whole entry, looked up, the tested form may be a part): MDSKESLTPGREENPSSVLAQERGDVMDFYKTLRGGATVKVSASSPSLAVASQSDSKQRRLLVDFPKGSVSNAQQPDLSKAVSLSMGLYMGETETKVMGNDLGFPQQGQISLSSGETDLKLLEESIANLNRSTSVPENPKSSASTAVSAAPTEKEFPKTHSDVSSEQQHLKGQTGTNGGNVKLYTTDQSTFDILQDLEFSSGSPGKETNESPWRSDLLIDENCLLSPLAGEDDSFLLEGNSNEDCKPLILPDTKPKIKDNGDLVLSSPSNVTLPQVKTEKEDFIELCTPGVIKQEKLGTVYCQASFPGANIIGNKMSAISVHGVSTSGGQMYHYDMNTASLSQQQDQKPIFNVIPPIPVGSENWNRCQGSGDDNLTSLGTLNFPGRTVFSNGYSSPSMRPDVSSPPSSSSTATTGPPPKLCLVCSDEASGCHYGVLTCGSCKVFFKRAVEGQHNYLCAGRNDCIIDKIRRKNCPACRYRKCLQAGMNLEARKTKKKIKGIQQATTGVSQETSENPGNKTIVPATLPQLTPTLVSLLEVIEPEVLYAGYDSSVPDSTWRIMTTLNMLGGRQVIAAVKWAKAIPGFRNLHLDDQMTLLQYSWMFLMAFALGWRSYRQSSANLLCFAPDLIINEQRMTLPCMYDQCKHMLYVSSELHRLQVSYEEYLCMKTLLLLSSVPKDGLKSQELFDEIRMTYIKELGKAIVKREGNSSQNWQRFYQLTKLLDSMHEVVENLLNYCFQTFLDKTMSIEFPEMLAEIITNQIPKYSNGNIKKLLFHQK

[5] = molecular target: Glucocorticoid receptor (Homo sapiens) (UniProt P04150); assay: GR-EFC Redistribution (AID 451; calls by dose curve; further: potency means the concentration at half of the fitted maximal effect); conditions: CHO-K1 GR-EFC translocation, beta-gal luminescence, 2 h
How it was run: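 Translocation of GR-ED fusion to nuclear EA restores b-gal, read by luminescence after 1 h room-temperature detection. Engineered CHO-K1 biosensor cells, 1,000/well, exposed 2 h at 37 C to titrations up to 46 uM final.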

[6] = molecular target: Mitogen-activated protein kinase 10 (Mus musculus) (UniProt Q61831); assay: JNK3 AlphaScreen Assay (AID 530; active means well fitted curve in either direction with a large enough effect, not every such curve was filed as active;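 further: kinase came from lysate of stimulated human HepG2 cells; signal reports phosphorylation of biotinylated GST-cJun 1-79 at Ser73 with 10 µM ATP; on the % scale 0 is the no-effect control and ±100 the full control effect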)
How it was run: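 Kinase buffer: 20 mM Tris-HCl pH 7.6, 10 mM MgCl2, 1 mM DTT, 0.1 mM Na3VO4, 0.01% Tween-20; ATP 10 uM. Substrate biotin-GST-cJun(1-79), enzyme from activated HepG2 lysates. Detection by Ser73 phospho-antibody AlphaScreen.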

[7] = molecular target: 3',5'-cyclic-AMP phosphodiesterase 4B (Homo sapiens) (UniProt Q07343); assay: qHTS Assay for Inhibitors of PDE-IV (AID 607; active means well fitted activation curve with a large enough effect in the main read-out, with a control signal flat, not every such curve was filed as active; further: % of control where 0% means no effect)
Chain of 3',5'-cyclic-AMP phosphodiesterase 4B (Homo sapiens) (Q07343 whole entry, looked up): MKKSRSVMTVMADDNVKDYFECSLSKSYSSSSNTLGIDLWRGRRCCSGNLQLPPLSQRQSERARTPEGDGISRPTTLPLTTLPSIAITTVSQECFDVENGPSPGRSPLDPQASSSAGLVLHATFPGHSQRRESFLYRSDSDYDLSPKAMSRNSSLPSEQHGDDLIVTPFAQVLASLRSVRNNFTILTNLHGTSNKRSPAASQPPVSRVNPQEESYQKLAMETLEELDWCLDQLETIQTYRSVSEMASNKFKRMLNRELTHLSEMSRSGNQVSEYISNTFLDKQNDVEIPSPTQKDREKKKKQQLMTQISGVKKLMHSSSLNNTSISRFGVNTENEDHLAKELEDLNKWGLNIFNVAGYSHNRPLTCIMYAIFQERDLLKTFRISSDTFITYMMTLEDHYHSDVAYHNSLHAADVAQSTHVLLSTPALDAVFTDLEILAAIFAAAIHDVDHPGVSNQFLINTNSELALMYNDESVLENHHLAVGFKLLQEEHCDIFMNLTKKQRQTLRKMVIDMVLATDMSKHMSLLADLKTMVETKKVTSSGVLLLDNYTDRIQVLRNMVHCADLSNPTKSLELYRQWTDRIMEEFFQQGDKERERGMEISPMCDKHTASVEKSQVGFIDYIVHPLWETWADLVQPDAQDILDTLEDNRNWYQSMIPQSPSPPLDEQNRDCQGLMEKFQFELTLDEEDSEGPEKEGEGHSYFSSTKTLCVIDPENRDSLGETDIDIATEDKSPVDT
How it was run: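 The readout is membrane depolarisation from a cAMP-sensing CNG channel, detected with a potential dye at ex 535/em 590. Cells were HEK293-derived (endogenous PDE-IV) at 1000 cells/well, titrated up to 22.9 uM final.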

[8] = molecular target: Ubiquitin carboxyl-terminal hydrolase 1 (Homo sapiens) (UniProt O94782); assay: Inhibitors of USP1/UAF1: Pilot qHTS (AID 504865);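 further: rhodamine fluorescence freed from ubiquitin-rhodamine substrate followed over time; top concentration of the series differs between compounds; on the % scale 0 is the no-effect control and ±100 the full control effect; nearly all actives have a fitted effect of over 35% in size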
Chain of Ubiquitin carboxyl-terminal hydrolase 1 (Homo sapiens) (O94782 whole entry, looked up): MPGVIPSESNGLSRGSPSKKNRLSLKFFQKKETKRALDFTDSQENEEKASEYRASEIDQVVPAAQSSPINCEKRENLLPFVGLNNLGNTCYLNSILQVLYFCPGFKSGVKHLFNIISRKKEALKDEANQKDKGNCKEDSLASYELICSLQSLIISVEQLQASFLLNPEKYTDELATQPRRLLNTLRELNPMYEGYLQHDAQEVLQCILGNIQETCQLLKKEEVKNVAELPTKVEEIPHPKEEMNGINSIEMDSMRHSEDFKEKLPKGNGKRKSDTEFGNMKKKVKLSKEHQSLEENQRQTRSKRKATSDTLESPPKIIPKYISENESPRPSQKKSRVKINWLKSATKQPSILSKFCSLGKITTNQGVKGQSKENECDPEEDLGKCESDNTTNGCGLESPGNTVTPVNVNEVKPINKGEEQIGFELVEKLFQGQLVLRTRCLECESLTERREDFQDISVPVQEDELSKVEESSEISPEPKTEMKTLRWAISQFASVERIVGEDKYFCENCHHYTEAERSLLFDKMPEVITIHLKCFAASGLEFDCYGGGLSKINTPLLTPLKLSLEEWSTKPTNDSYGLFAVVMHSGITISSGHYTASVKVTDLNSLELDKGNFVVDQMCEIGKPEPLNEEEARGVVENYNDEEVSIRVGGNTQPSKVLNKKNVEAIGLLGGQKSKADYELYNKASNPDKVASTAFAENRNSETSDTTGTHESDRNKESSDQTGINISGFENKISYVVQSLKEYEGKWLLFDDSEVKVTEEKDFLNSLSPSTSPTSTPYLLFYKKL
How it was run: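 In 50mM HEPES pH 7.8 containing 0.5mM EDTA, 1mM TCEP, 0.1 mg/ml BSA and 0.01% Tween-20, 1nM USP1/UAF1 is exposed to compound for 15 min, then Ub-Rho (150nM final) is added and fluorescence is read over time.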

[9] = molecular target: DNA dC->dU-editing enzyme APOBEC-3G (Homo sapiens) (UniProt Q9HC16); assay: qHTS for inhibitors of Vif-A3G interactions: Validation (AID 588379); further: 0% is about no effect
Chain of DNA dC->dU-editing enzyme APOBEC-3G (Homo sapiens) (Q9HC16 whole entry, looked up): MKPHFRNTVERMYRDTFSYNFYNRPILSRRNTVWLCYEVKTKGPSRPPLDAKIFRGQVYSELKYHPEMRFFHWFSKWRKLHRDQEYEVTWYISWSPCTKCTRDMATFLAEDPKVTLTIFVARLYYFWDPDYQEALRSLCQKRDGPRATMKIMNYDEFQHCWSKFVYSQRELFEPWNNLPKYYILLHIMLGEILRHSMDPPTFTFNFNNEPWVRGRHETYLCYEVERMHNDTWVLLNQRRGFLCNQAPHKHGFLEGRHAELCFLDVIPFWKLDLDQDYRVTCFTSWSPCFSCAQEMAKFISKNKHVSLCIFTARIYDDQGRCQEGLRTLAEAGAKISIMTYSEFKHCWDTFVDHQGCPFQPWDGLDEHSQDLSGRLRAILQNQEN
How it was run: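 Yellow fluorescence (Ex 488, Em 500-530) of Vif-coexpressing HeLa A3G-eYFP cells, scanned by Acumen cytometer, reports blocked A3G degradation. Cells plated at 700/well overnight at 37 deg C before compound addition, then a further overnight compound incubation at 37 deg C.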

[10] = Counterscreen qHTS for small molecule stabilizers of the endoplasmic reticulum resident proteome: GLuc-NoTag assay (AID 1508627); further: potency means the concentration at half of the fitted maximal effect;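 on activity change, negative = inhibition: SH-SY5Y cells given compound then 100 nM thapsigargin to empty ER calcium; 0% = thapsigargin alone and -100% = DMSO vehicle control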
How it was run: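 Counterscreen line: SH-SY5Y-GLuc-NoTag cells, treated with compound 19 hr before a 4 hr, 100 nM thapsigargin calcium depletion. Secreted Gaussia luciferase in the medium was measured by luminescence after coelenterazine was added (0.07x final), with cells unlysed.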

[11] = AP1 Signaling Pathway (AID 357; active means well fitted curve in either direction with a large enough effect, not every such curve was filed as active; further: on the % scale 0 is the no-effect control and ±100 the full control effect)
How it was run: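 ME-180 cells with beta-lactamase reporter under AP-1 response element, stimulated with EC50 EGF; compounds tested in titration series, 5 h at 37 °C. CCF4 substrate added 2.5 h at room temperature; 460/530 nm emission ratio gave %activity and AC50.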

[12] = molecular target: Cytochrome P450 1A2 (Homo sapiens) (UniProt P05177); assay: p450-cyp1a2 (AID 410; calls by dose curve; further: potency means the concentration at half of the fitted maximal effect;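 on activity change, negative = inhibition: -100% = full effect of reference inhibitor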)
Chain of Cytochrome P450 1A2 (Homo sapiens) (P05177 whole entry, looked up): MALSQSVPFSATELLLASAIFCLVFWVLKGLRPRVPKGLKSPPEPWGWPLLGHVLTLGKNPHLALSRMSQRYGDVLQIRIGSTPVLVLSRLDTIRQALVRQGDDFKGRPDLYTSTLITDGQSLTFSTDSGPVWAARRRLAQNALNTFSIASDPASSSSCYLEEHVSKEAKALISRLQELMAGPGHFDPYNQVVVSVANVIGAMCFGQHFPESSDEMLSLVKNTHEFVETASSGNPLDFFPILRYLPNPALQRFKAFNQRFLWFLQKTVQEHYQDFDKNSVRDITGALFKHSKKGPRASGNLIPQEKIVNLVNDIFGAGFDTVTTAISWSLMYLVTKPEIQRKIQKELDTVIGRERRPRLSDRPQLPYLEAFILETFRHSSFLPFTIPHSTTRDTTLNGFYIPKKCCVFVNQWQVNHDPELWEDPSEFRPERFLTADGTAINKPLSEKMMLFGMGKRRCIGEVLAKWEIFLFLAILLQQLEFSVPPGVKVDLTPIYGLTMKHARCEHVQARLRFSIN
How it was run: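 Read-out is luminescence from luciferin produced by CYP1A2 demethylation of Luciferin-ME (100uM, at Km). Detection reagent stopped the 60 min NADPH-dependent reaction; signals were normalized to 57 uM furafylline.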

[13] = molecular target: Guanine nucleotide-binding protein G(i) subunit alpha-1 (Homo sapiens) (UniProt P63096); assay: qHTS Assay for Inhibitors of RGS12 GoLoco Motif Activity (Green Fluorophore) (AID 879);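 further: 0% = labeled peptide with Gαi1 and full inhibition = labeled peptide alone without protein; negative values mean loss of peptide binding seen as reduced polarization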
Chain of Guanine nucleotide-binding protein G(i) subunit alpha-1 (Homo sapiens) (P63096 whole entry, looked up): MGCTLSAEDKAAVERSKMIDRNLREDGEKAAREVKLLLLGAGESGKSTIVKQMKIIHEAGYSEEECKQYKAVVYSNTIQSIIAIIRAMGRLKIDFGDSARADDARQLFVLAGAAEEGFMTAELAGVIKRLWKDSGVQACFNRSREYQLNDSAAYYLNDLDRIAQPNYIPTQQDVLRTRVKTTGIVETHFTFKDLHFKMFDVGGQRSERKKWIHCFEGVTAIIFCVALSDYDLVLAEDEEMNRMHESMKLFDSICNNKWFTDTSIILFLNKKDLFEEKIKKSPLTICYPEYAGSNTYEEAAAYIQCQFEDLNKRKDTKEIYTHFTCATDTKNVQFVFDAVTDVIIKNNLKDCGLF
How it was run: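 A drop in FITC polarization marked displacement of the FITC-tagged RGS12 GoLoco peptide (10 nM) from Gαi1 (50 nM). Compounds were incubated 10 min at room temperature in Tris pH 7.5 buffer containing 150 mM NaCl, 0.1 mM GDP and 0.05% NP40; unlabeled peptide titration served as control.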

[14] = molecular target: Muscarinic acetylcholine receptor M1 (Rattus norvegicus) (UniProt P08482); assay: qHTS Assay for Antagonists of Acetylcholine Muscarinic M1 Receptor: Measurement of IP-One Response (AID 944); further: nearly all actives have a fitted effect of over 75% in size
Chain of Muscarinic acetylcholine receptor M1 (Rattus norvegicus) (P08482 whole entry, looked up): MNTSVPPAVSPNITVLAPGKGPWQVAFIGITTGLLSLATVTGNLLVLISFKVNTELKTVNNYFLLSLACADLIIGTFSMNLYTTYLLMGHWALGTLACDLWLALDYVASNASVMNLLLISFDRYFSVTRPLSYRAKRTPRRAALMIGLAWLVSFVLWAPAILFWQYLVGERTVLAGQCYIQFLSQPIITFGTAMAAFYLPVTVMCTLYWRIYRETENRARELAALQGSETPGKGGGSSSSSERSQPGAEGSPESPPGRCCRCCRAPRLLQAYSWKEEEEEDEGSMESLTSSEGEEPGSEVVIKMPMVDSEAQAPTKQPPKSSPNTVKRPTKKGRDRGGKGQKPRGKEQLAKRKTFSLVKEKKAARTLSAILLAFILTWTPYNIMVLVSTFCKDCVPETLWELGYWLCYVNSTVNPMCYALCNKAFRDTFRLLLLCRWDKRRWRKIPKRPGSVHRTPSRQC
How it was run: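 Antagonism was measured as loss of carbachol-driven (EC80) IP1 accumulation in CHO cells carrying rat M1, using a homogeneous IP-One TR-FRET kit read at 620 and 665 nm.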

[15] = molecular target: Pyruvate kinase (Leishmania mexicana) (UniProt Q27686); assay: qHTS Validation Assay for Inhibitors of Leishmania Mexicana Pyruvate Kinase (AID 945);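 further: 0% = DMSO only neutral control wells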
Chain of Pyruvate kinase (Leishmania mexicana) (Q27686 2-499 E452W): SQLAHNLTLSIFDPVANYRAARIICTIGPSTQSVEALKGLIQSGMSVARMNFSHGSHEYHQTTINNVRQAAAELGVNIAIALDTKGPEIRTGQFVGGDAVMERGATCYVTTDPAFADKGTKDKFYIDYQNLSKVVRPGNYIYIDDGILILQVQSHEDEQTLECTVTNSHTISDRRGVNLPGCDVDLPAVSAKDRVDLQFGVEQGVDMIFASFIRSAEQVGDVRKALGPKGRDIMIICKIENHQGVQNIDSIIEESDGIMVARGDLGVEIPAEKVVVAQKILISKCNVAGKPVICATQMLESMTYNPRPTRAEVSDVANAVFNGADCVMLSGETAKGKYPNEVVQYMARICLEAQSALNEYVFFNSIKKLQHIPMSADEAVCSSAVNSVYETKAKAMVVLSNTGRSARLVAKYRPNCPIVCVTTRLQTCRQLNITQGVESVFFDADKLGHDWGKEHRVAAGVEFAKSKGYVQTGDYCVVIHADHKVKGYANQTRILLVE
How it was run: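 qHTS eight-point titrations against 0.2 nM LmPYK (E451W) in imidazole buffer pH 7.2 with 0.5 mM PEP, 0.1 mM ADP; 1 h, room temperature. Readout: PKLight luminescence, normalized to neutral DMSO wells.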

[16] = molecular target: Pyruvate kinase PKM (Homo sapiens) (UniProt P14618); assay: qHTS Assay for Activators of Human Muscle Pyruvate Kinase (AID 954; active means well fitted curve in the direction sought with a large enough effect, not every such curve was filed as active;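 further: 0% = uninhibited enzyme and -100% = no enzyme or full thiadiazolimine inhibition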)
How it was run: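 PKM2, human, >95% pure, 0.1 nM; PEP 0.5 mM (Km), ADP 0.1 mM; 50 mM imidazole pH 7.2, 50 mM KCl, 0.01% Tween 20, 0.05% BSA; 1 h RT; luciferase luminescence readout.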

[17] = molecular target: Alpha-galactosidase (Coffea arabica) (UniProt Q42656); assay: Counterscreen for Glucocerebrosidase Inhibitors: qHTS Assay for Coffee Bean alpha-Galactosidase at pH 4.5 (AID 957);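 further: plate controls were enzyme alone for no effect and no enzyme for full effect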
Chain of Alpha-galactosidase (Coffea arabica) (Q42656 whole entry, looked up): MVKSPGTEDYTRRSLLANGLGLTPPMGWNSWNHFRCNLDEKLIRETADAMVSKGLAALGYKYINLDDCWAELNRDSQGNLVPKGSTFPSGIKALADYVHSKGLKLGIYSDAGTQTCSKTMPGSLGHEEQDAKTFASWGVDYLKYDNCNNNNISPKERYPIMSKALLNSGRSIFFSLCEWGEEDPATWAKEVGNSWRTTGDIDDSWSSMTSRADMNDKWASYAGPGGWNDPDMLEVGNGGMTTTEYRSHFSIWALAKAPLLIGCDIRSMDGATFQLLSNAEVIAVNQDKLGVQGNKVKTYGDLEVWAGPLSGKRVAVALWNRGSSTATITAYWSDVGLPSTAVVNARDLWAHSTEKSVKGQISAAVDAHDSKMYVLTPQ
How it was run: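 Quantitative HTS of compounds (0.7 nM to 77 uM) against coffee bean alpha-galactosidase at pH 4.5, measuring 4-methylumbelliferone fluorescence released from 80 uM substrate.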

[18] = molecular target: alpha-glucosidase (Oryza sativa, rice) (UniProt Q653V4); assay: Counterscreen for Glucocerebrosidase Inhibitors: qHTS Assay for Rice alpha-Glucosidase at pH 5.0 (AID 997);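 further: 0% = full activity with enzyme and -100% = basal without enzyme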
How it was run: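 Endpoint fluorogenic assay at pH 5.0: compounds (0.7 nM to 77 uM) titrated against 4 nM rice enzyme and 400 uM 4-MU-alpha-glucoside for 20 min at room temperature; NaOH/glycine stop, read ex 365/em 440 nm, Hill-fitted AC50.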

[19] = molecular target: Alpha-galactosidase (Coffea arabica) (UniProt Q42656); assay: Counterscreen for Glucocerebrosidase Inhibitors: qHTS Assay for Coffee Bean alpha-Galactosidase at pH 5.9 (AID 998);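 further: plate controls were uninhibited enzyme for no effect and no-enzyme basal signal for full effect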
How it was run: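 Fluorogenic 4-MU substrate hydrolysis, 80 uM substrate and 2 nM coffee bean alpha-galactosidase, pH 5.9 citrate buffer, 20 min at room temperature, then NaOH/glycine stop. Titration 0.7 nM–77 uM, normalized to no-enzyme and enzyme controls, AC50 via Hill equation.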

[20] = measured here: cell count channel max response
[21] = measured here: lipid channel max response

CC(O)C(C)OC(=O)[C@@H]1C[C@@H]2c3cccc4c3c(cn4C(C)C)C[C@H]2N(C)C1 (some centres undefined)
-4.58%: max response [1, 20]
-0.261%: max response [1, 21]
inactive: activity change, negative = inhibition [1] 2.46% | Potency [2] | Potency [3]

CN(CCc1ccc(Cl)c(Cl)c1)[C@@H]1CCCC[C@@H]1N1CCCC1
inactive: Potency [2]

NC(N)=NCCCCCCCCCCN=C(N)N
inactive: Potency [4] > 46 µM | Potency [5] > 46 µM | outcome [6] | Potency [7] | activity change, negative = inhibition [1] -3.22% | Potency [8] | Potency [9] | Potency [2] | Potency [10] | Potency [3]
7.9%: max response [1, 20]
7.14%: max response [1, 21]

CCC(Sc1ccccc1)C(=O)OC1CC2CCC(C1)N2C (centres undefined)
inactive: Potency [2] | Potency [10]

CC(C)(O)C1O[C@H]2CC[C@@]3(C)[C@@](O)(CC[C@H]4Cc5c([nH]c6ccccc56)[C@@]43C)C2=CC1=O (some centres undefined)
inactive: Potency [2] | Potency [10] | Potency [3]

OC12C3C4CC5C6C4C1C6C(C53)N2CCc1cccc(F)c1 (centres undefined)
inactive: Potency [2] | Potency [10]

COc1cc(CCN)ccc1O
inactive: outcome [11] | Potency [12] | Potency [4] > 46 µM | Potency [5] > 46 µM | outcome [6] | outcome [13] | Potency [14] | outcome [15] | outcome [16] | outcome [17] | outcome [18] | outcome [19] | Potency [2] | Potency [3]

C[C@@H](C(=O)OC1C[C@H]2CC[C@@H](C1)N2C)c1ccc(Br)cc1 (some centres undefined)
16.9%: max response [1, 21]
inactive: Potency [4] > 46 µM | Potency [5] > 46 µM | outcome [6] | activity change, negative = inhibition [1] 2.43% | Potency [8] | Potency [9] | Potency [2] | Potency [10]
active: Potency [12] 39.8 µM
12.6%: max response [1, 20]

CN1[C@@H]2CC[C@H]1CC(OC(c1ccc(F)cc1)c1ccc(F)cc1)C2 (some centres undefined)
inactive: Potency [4] > 46 µM | Potency [5] > 46 µM | Potency [8] | Potency [9] | Potency [2]
active: Potency [10] 44.7 µM

CCCCCCC[n+]1ccc(-c2cc[n+](CCCCCCC)cc2)cc1
inactive: Potency [5] > 46 µM | Potency [7] | Potency [8] | Potency [9] | Potency [2] | Potency [10]

Cn1c2c(c3ccccc31)CCNCC2
inactive: Potency [2] | Potency [10]
